The full ranking holds about 140,000 sequences; the median of “enrichment ratio after two sorts for PhoP signalling” is about 0, and the highest 2% start at about 11. Many of the other results were omitted from the sample, so the highest values are more common in it than they were.

The labels stand for the following.
B1: PhoQ; a variant is named by its letters at X, in order, P23837 (parent)
chain: MKKLLRLFFPLSLRVRFLLATAAVVLVLSLAYGMVALIGYSVSFDKTTFRLLRGESNLFYTLAKWENNKLHVELPENIDKQSPTMTLIYDENGQLLWAQRDVPWLMKMIQPDWLKSNGFHEIEADVNDTSLLLSGDHSIQQQLQEVREDDDDAEMTHSVAVNVYPATSRMPKLTIVVVDTIPVELKSSYMVWSWFIYVLSANLLLVIPLLWVAAWWSLRPIEALAKEVRELEEHNRELLNPATTRELTSLVRNLNRLLKSERERYDKYRTTLTDLTHSLKTPLXXLQXXLRSLRSEKMSVSDAEPVMLEQISRISQQIGYYLHRASMRGGTLLSRELHPVAPLLDNLTSALNKVYQRKGVNISLDISPEISFVGEQNDFVEVMGNVLDNACKYCLEFVEISARQTDEHLYIVVEDDGPGIPLSKREVIFDRGQRVDTLRPGQGVGLAVAREITEQYEGKIVAGESMLGGARMEVIFGRQHSAPKDE

Variants of B1 are the subject of the assay. In words: enrichment ratio after two sorts for PhoP signalling (ratio (wild type AVST 3.29)); higher = more functional. The note with it: with PhoP (E. coli).
As to DWSK, the enrichment ratio is at most 0.25.
On to GLGH, for which the enrichment ratio was at most 0.25.
The result for IMDI reads at most 0.25.
Regarding QSMQ, the enrichment ratio was at most 0.25.
The result for VMGY reads at most 0.25; that for NRNH, at most 0.25.
As to TNKN, the enrichment ratio is at most 0.25.
For QMHM, the enrichment ratio came out at 28.3.
The result for QMHP reads at most 0.25.
The result for QMWQ reads at most 0.25.
Turning to QRNF, the enrichment ratio was at most 0.25.
The result for QMWM reads at most 0.25; that for QMPM, at most 0.25; that for QMHQ, 13.4.
Turning to QMNL, the enrichment ratio came out at 3.36.
For QMNN the value was 12.1; for QMNI, 9.75.
The result for QENN reads 3.33.
With QMNF, the enrichment ratio was found to be 36.
As for DYPW, the enrichment ratio was at most 0.25.
The result for LWVM reads at most 0.25.
On to GLWV, for which the enrichment ratio is at most 0.25.
For MEAP the value was at most 0.25; for GFED, at most 0.25.
The result for ATGH reads 5.03; that for EKMA, at most 0.25.
As to QMVG, the enrichment ratio is at most 0.25.
For QMHG the value was 13; for QMTR, at most 0.25.
Take SLYM: the enrichment ratio was at most 0.25.
For SEGM the value was 6.17; for SEQN, 21.6.
In the case of SEEN, the enrichment ratio was at most 0.25.
For SEYM the value was 19.4; for SENL, at most 0.25.
For the variant ISAH, the enrichment ratio was at most 0.25.
For GGLK the value was at most 0.25.
For HLNC the value was at most 0.25; for DDAI, at most 0.25.
Take QAIL: the enrichment ratio is at most 0.25.
For MALL the value was 16.2.
For FALL the value was 16.3; for FAAN, at most 0.25; for FFLL, at most 0.25.
The result for MMLL reads 1.58.
For FARL, the enrichment ratio was at most 0.25.
As to ADHN, the enrichment ratio was at most 0.25.
For ALCG the value was 4.5; for WHCL, at most 0.25.
On to SADG, for which the enrichment ratio is at most 0.25.
For LGIQ the value was at most 0.25; for ADMC, 2.74; for ADVV, 8.21.
The result for AWVV reads at most 0.25; that for INCV, at most 0.25; that for INMV, 24.2.
For ANQF the value was 1.01; for ANMC, 22.9; for INIV, at most 0.25.
As to AIMC, the enrichment ratio is at most 0.25.
For ANMS, the enrichment ratio is 11.6.
The result for ANMG reads at most 0.25; that for AEVV, 14.7.
With HRGK, the enrichment ratio was at most 0.25.
On to GKTM, for which the enrichment ratio stood at 1.84.
The result for IPYY reads at most 0.25.
Consider KKIV, for which the enrichment ratio is at most 0.25.
The result for GAYK reads at most 0.25.
Regarding LLMQ, the enrichment ratio is at most 0.25.
The result for HFHH reads at most 0.25; that for ATFM, at most 0.25.
For ANLW the value was 9.25; for AIVV, 10.
For AHVV the value was at most 0.25; for ANLS, 12; for ANVV, 11.6.
In the case of ANVA, the enrichment ratio was found to be 3.53.
On to HRVV, for which the enrichment ratio was at most 0.25.
ANLA: the enrichment ratio is 5.31.
Regarding ANMI, the enrichment ratio was found to be 26.5.
The result for ANMR reads 5.84.
For the variant TRVV, the enrichment ratio is 14.5.
The result for QRVV reads at most 0.25; that for QRFS, at most 0.25.

The record behind these values is a collection of fitness landscapes (doi:10.1126/science.1257360).
